Molecules are shown by their SMILES. Several values for one entry are separate records, joined by “and”; a condition that tells them apart may be missing. Equal entries are not always repeated. Results filed as inconclusive are left out. A structure can be active in one record and inactive in another. Activity calls are given as the source filed them. Unless noted, the call rests on the fitted dose curve; in most records, active means well fitted curve in the direction sought with a large enough effect in the repeat runs; inconclusive means weak or mixed curves; inactive means no such curve, though single readings can be large; an effect the other way counts as inactive or inconclusive.

The target in experiment [1] is Acetylcholinesterase (Homo sapiens) (UniProt P22303). Put plainly: Acetylcholinesterase (AChE) small molecule antagonists: enzyme-based qHTS assay (AID 1347397; calls by dose curve; further: nearly all actives have a fitted effect of over 55% in size). To be noted: Potency: AChE enzyme activity inhibition. In outline: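 Enzyme inhibition was scored from DTNB-detected thiocholine formed by recombinant human AChE acting on acetylthiocholine. The 30 min compound preincubation and 10 min substrate reaction were both run at room temperature, with DMSO as vehicle control.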

Experiment [2] has the same target. Put plainly: Acetylcholinesterase (AChE) small molecule antagonists: fluorescence cell-based qHTS assay (AID 1347398; calls by dose curve; further: nearly all actives have a fitted effect of over 50% in size). To be noted: Potency: AChE activity. An outline of the steps: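 Endogenous acetylcholinesterase of SH-SY5Y neuroblastoma cells is measured in situ. After overnight attachment and 30 min compound exposure, cells receive acetylthiocholine and Thiolite Green; fluorescence is read after 40 min at room temperature.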

Experiment [3] has the same target. Nature of the experiment: Acetylcholinesterase (AChE) small molecule antagonists: enzyme-based qHTS assay with human liver microsomes (AID 1347399; calls by dose curve; further: nearly all actives have a fitted effect of over 60% in size). To be noted: Potency: qHTS inhibition. An outline of the steps:
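Recombinant human AChE (50 mU/mL in the enzyme mix) and human liver microsomes (0.25 mg/mL final) were preincubated with compound and NADPH (0.25 mg/mL final) for 30 min at 37 C. Acetylthiocholine/DTNB was then added; thiocholine was read colorimetrically after 10 min at room temperature.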

Experiment [4] concerns the target Cytochrome P450 2C19 (Homo sapiens) (UniProt P33261). Nature of the experiment: Cytochrome P450 Family 2 Subfamily C Member 19 (CYP2C19) small molecule antagonists: luciferase reporter qHTS assay (AID 1671197). Further: nearly all actives have a fitted effect of over 65% in size. Further: potency means the concentration at half of the fitted maximal effect. On activity change, negative = inhibition: series mostly up to about 120 µM. In outline:
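Quantitative high-throughput screen of the Tox21 library using CYP2C19 with proluciferin substrate. Reaction: NADPH regeneration, 37C, 1 h, after 10 min compound preincubation at room temperature. Readout: luminescence.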

The target in experiment [5] is Cytochrome P450 1A2 (Homo sapiens) (UniProt P05177). Nature of the experiment: Cytochrome P450 Family 1 Subfamily A Member 2 (CYP1A2) small molecule antagonists: luciferase reporter qHTS assay (AID 1671199). Further: nearly all actives have a fitted effect of over 50% in size. Further: potency means the concentration at half of the fitted maximal effect. On activity change, negative = inhibition: series mostly up to about 120 µM. An outline of the steps: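 P450-Glo CYP1A2 enzyme–proluciferin substrate mix with compound 10 min at room temperature, then NADPH regeneration 1 h at room temperature. Luciferin detection reagent added, luminescence read after 20 min; furafylline positive control.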

Experiment [6] concerns the target Voltage-gated inwardly rectifying potassium channel KCNH2 (Homo sapiens) (UniProt Q12809). Nature of the experiment: Human Ether-a-go-go-Related Gene (hERG) channel small molecule antagonists: fluorescence cell-based qHTS assay (AID 1671200). Further: nearly all actives have a fitted effect of over 50% in size. Further: potency means the concentration at half of the fitted maximal effect.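 On activity change, negative = inhibition: hERG-expressing U2OS cells given a thallium stimulus after FluxOR II dye loading; series mostly up to about 77 µM.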 An outline of the steps:
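Measured: Tl+ flux via fluorescence (480/540 nm) in hERG-expressing U2OS cells after 1 h dye loading at room temperature.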

Experiment [7] deals with Cytochrome P450 3A4 (Homo sapiens) (UniProt P08684). Nature of the experiment: Cytochrome P450 Family 3 Subfamily A Member 4 (CYP3A4) small molecule antagonists: luciferase reporter qHTS assay (AID 1671201). Further: nearly all actives have a fitted effect of over 50% in size. Further: potency means the concentration at half of the fitted maximal effect. On activity change, negative = inhibition: series mostly up to about 120 µM. In outline:
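Setup: enzyme-substrate mix, compound pin transfer, 10 min RT. Reaction: NADPH regeneration solution, 1 h RT. Readout: detection reagent stops turnover, luminescence measured after 20 min, expressed in relative luminescence units.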

The target in experiment [8] is Cytochrome P450 2D6 (Homo sapiens) (UniProt P10635). Nature of the experiment: Cytochrome P450 Family 2 Subfamily D Member 6 (CYP2D6) small molecule antagonists: luciferase reporter qHTS assay (AID 1671196). Further: nearly all actives have a fitted effect of over 50% in size. Further: potency means the concentration at half of the fitted maximal effect. On activity change, negative = inhibition: series mostly up to about 120 µM. In outline: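 Cell-free P450-Glo system: CYP2D6 with proluciferin substrate was pre-incubated with compound for 10 min, then reacted with NADPH regeneration for 1 h at room temperature. Luciferin product was detected after 20 min, and data were reported as relative luminescence units.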

Experiment [9] deals with Cytochrome P450 2C9 (Homo sapiens) (UniProt P11712). Nature of the experiment: Cytochrome P450 Family 2 Subfamily C Member 9 (CYP2C9) small molecule antagonists: luciferase reporter qHTS assay (AID 1671198). Further: nearly all actives have a fitted effect of over 50% in size. Further: potency means the concentration at half of the fitted maximal effect. On activity change, negative = inhibition: series mostly up to about 120 µM. An outline of the steps: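 P450-Glo proluciferin substrate with CYP2C9 enzyme; 10 min RT preincubation, then NADPH regeneration 1 h at 37C; luciferin detection reagent 20 min RT, luminescence in relative luminescence units.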
On the % scale 0 is the no-effect control and ±100 the full control effect.

Cytochrome P450 2D6 (Homo sapiens), sequence (P10635 whole entry, looked up): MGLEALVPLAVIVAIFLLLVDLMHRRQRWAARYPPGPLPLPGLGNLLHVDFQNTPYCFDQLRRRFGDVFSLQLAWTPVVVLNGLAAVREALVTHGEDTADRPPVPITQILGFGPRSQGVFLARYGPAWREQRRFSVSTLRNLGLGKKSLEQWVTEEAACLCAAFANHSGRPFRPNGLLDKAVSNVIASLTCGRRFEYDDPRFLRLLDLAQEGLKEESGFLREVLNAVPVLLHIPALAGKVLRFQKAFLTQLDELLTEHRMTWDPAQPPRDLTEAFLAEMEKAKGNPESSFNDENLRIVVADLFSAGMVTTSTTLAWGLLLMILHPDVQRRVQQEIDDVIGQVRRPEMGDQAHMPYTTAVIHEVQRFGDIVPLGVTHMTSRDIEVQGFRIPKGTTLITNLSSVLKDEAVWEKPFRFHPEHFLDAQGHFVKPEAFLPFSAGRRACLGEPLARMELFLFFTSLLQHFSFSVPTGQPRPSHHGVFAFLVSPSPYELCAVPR
Cytochrome P450 1A2 (Homo sapiens), sequence (P05177 whole entry, looked up): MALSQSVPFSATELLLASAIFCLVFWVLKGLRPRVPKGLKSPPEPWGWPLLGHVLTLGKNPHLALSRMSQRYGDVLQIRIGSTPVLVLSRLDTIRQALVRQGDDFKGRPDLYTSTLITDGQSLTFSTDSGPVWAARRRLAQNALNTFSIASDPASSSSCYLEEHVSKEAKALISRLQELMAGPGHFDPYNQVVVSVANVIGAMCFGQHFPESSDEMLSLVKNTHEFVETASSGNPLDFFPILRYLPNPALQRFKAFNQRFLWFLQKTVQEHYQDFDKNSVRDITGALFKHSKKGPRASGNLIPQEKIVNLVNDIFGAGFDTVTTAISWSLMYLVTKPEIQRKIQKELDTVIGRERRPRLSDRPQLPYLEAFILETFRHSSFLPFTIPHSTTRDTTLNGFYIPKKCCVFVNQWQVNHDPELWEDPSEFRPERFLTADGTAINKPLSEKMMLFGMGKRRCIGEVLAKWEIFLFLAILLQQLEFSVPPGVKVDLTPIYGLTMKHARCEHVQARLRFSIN
Acetylcholinesterase (Homo sapiens), sequence (P22303 whole entry, looked up): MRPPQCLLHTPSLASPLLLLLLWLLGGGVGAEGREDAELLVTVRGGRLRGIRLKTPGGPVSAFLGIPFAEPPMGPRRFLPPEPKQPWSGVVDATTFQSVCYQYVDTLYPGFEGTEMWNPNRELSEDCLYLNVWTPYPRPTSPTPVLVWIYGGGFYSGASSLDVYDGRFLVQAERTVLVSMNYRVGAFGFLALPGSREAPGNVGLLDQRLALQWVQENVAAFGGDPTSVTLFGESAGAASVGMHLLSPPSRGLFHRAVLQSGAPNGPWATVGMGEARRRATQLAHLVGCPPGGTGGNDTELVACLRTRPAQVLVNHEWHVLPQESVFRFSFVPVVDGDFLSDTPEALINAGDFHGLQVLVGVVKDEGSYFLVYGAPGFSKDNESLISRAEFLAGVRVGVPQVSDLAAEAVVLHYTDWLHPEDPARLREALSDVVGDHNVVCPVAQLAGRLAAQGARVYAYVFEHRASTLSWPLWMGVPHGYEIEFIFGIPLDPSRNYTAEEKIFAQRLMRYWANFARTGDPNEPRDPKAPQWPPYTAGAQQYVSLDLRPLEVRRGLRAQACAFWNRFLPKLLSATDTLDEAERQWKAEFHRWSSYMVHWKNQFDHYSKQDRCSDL
Cytochrome P450 2C9 (Homo sapiens), sequence (P11712 whole entry, looked up): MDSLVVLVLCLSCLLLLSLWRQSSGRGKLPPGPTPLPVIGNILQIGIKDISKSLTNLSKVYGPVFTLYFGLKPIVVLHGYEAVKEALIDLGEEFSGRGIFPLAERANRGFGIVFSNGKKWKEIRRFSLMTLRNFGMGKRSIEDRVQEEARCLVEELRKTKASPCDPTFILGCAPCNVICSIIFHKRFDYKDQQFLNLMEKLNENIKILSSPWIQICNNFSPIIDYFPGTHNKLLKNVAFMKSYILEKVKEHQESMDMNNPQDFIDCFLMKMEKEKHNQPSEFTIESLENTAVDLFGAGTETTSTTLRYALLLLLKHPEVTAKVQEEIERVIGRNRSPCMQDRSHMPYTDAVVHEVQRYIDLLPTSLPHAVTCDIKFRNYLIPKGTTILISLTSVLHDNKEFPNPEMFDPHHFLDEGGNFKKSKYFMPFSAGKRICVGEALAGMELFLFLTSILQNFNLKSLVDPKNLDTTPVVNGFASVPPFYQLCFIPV
Voltage-gated inwardly rectifying potassium channel KCNH2 (Homo sapiens), sequence (Q12809 whole entry, looked up): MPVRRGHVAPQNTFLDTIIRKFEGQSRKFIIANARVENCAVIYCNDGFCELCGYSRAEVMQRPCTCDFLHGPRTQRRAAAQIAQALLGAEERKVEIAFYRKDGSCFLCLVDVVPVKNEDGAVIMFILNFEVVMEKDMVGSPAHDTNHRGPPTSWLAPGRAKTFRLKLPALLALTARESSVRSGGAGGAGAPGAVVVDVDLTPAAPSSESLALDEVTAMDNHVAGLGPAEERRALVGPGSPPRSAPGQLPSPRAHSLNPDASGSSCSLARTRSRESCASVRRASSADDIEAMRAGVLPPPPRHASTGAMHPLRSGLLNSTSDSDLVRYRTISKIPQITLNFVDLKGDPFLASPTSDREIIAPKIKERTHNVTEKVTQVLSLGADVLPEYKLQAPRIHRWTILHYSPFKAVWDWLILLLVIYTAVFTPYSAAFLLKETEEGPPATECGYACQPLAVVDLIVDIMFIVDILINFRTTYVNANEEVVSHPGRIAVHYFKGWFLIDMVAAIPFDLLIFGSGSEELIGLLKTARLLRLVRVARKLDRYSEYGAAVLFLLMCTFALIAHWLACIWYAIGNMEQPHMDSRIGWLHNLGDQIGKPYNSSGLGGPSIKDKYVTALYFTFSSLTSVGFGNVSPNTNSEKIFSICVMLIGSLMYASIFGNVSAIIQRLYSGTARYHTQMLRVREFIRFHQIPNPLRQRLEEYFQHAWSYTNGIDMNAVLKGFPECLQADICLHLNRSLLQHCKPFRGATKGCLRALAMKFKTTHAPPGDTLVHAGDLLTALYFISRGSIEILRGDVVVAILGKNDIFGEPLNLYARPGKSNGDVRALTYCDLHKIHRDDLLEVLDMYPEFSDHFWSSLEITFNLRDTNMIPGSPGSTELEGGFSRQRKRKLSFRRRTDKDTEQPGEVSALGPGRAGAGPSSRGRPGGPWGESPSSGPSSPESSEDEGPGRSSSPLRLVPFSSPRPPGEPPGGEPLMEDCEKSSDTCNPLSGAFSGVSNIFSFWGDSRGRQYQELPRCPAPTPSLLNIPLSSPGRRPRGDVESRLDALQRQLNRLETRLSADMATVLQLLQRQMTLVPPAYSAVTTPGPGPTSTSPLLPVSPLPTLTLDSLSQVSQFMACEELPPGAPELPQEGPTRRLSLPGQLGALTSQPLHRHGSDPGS
Cytochrome P450 2C19 (Homo sapiens), sequence (P33261 whole entry, looked up): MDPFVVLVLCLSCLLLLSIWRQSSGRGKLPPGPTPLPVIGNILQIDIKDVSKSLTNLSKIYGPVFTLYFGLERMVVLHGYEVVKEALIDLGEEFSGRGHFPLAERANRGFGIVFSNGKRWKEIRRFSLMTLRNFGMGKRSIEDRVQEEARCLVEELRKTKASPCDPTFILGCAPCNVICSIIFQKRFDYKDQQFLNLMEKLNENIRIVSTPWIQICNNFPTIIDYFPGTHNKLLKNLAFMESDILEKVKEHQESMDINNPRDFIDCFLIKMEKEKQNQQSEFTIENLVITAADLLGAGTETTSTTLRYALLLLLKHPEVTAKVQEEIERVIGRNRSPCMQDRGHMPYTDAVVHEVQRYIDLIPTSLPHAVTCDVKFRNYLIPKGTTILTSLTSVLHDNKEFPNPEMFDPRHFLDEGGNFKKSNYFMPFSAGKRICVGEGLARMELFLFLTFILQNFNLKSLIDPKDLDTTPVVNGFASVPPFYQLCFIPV
Cytochrome P450 3A4 (Homo sapiens), sequence (P08684 whole entry, looked up): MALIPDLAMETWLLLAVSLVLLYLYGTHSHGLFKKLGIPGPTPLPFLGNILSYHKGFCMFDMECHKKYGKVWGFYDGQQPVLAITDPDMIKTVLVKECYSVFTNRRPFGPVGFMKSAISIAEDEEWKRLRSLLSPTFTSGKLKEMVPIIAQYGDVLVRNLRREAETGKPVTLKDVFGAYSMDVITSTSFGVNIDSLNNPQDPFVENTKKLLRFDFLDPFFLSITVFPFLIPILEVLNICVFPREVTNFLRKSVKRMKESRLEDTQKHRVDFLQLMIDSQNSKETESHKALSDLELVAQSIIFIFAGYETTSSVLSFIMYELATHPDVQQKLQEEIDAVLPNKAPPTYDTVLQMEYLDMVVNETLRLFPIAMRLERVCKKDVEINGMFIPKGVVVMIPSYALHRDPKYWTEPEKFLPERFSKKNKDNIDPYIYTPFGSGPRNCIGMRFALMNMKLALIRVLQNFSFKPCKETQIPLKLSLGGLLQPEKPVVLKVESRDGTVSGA

As to `NNC(=O)c1cccnc1`, the Potency result in [1], in experiment [2], in experiment [3] and in [6] was “inactive” throughout. Moreover, the results for the Potency in experiment [4], in experiment [5] and in [7] were 71.3 µM (active), 12.7 µM (active) and 2.53 µM (active), respectively.
With `O=Cc1ccc2c(c1)OCO2`, the Potency entry in [2], in [3], in experiment [8], in [4], in experiment [6] and in [7] was “inactive” each time. Further, the Potency in experiment [5] is 31.3 µM (active).
`[CH3][Sn]([CH3])([Cl])[Cl]`: the Potency entry in [2], in experiment [3], in experiment [8], in experiment [4], in experiment [9] and in [5] was “inactive” in each case. The Potency result in experiment [6] and in experiment [7] was “inactive” each time.
`CCCN(CCC)c1c([N+](=O)[O-])cc(S(C)(=O)=O)cc1[N+](=O)[O-]`: the Potency entry in experiment [1], in experiment [2], in experiment [3], in experiment [5] and in experiment [6] was “inactive” throughout. In addition, the Potency in experiment [9] was 28.3 µM (active); in [7] it was 20 µM (active).
Regarding `c1cc2ccc3cccc4ccc(c1)c2c34`, the Potency result in [1], in experiment [2], in experiment [3] and in [6] was “inactive” each time. Moreover, the Potency in [4] is 16.7 µM (active); in [9], 74.4 µM (active); in [5] it was 0.564 µM (active).
As to `CCOP(=O)(OCC)O/C(=C/Cl)c1ccc(Cl)cc1Cl`, the Potency in [8] is 39.9 µM (active); in experiment [4], 1.12 µM (active); in experiment [9], 28.3 µM (active); in experiment [5], 6.33 µM (active). For the same compound, the Potency result in experiment [6] and in [7] was “inactive” in each case.
Take `C#CCOC(C(=O)OCCN(C)C)(c1ccccc1)c1ccccc1`: the Potency in experiment [8] was 3.47 µM (active); in experiment [4], 1.95 µM (active); in experiment [9] it was 2.19 µM (active). Moreover, the Potency entry in experiment [5] is “inactive”.
As for `CCCCCC[N+](=O)[O-]`, the Potency entry in experiment [6] is “inactive”.
For `Nc1ccc(N=Nc2ccc(-c3ccc(N=Nc4c(S(=O)(=O)O)cc5cc(S(=O)(=O)O)c(N=Nc6ccccc6)c(O)c5c4N)cc3)cc2)c(N)c1`, the Potency entry in experiment [1], in experiment [2], in [3], in experiment [4] and in [6] was “inactive” each time.
On to `C=CC(=O)OC`, for which, in experiment [6], the Potency entry was “inactive”.
In the case of `O=C(N[C@H](c1ccccc1)[C@@H]1CN2CCC1CC2)c1c(Cl)ccc(C(F)(F)F)c1Cl`, the figures for the Potency in [8] and in experiment [6] were 2.56 µM (active) and 39.5 µM (active), respectively. In addition, the Potency result in experiment [5] was “inactive”.
Take `C=CC(=O)OCC(C)O` (stereo unspecified): the Potency result in [2], in [3], in experiment [8], in [4], in experiment [9] and in experiment [6] was “inactive” in each case. In [7], the Potency result is “inactive”.
Regarding `CCOc1ccc(C(C)(C)COCc2cccc(Oc3ccccc3)c2)cc1`, the Potency entry in experiment [2], in [3], in [6] and in [7] was “inactive” in each case. The figures for the Potency in experiment [8], in experiment [4] and in experiment [9] were 35.6 µM (active), 17.8 µM (active) and 6.33 µM (active), respectively.
`O=Cc1ccc(Cl)cc1Cl`: the Potency entry in [2], in [3], in [8], in [4], in experiment [9] and in experiment [5] was “inactive” in each case. In addition, the Potency result in experiment [6] and in experiment [7] was “inactive” throughout.
With `CCOC(=O)C(Cl)C(C)=O` (stereo unspecified), the Potency entry in experiment [3], in [8], in experiment [9], in experiment [5], in [6] and in [7] was “inactive” throughout.
Take `O=S1OC[C@@H]2[C@H](CO1)[C@]1(Cl)C(Cl)=C(Cl)[C@@]2(Cl)C1(Cl)Cl` (stereo partly specified): the Potency in experiment [4] is 7.96 µM (active); in experiment [9] it was 39.9 µM (active); in experiment [5], 35.6 µM (active). In experiment [7], the Potency entry was “inactive”.
With `CCCN(CCCl)c1c([N+](=O)[O-])cc(C(F)(F)F)cc1[N+](=O)[O-]`, the Potency result in experiment [2], in experiment [3] and in experiment [6] was “inactive” throughout. The Potency in [4] is 17.8 µM (active); in experiment [9] it was 20 µM (active); in experiment [5], 12.6 µM (active); in experiment [7], 22.4 µM (active).
For the compound `CCOP(=S)(OCC)SCSCC`, the Potency entry in experiment [1], in experiment [3] and in experiment [6] was “inactive” throughout. In addition, the Potency in experiment [4] was 20 µM (active); in experiment [9] it was 35.6 µM (active); in experiment [5] it was 22.4 µM (active); in [7], 6.33 µM (active).
As to `O=C1NCN(c2ccccc2)C12CCN(CCCOc1ccc(F)cc1)CC2`, the Potency entry in [2], in experiment [3], in experiment [4], in [9], in experiment [5] and in experiment [7] was “inactive” in each case. The Potency in experiment [8] is 0.347 µM (active); in [6], 0.601 µM (active).
Take `OCCCBr`: the Potency result in [1], in experiment [2], in experiment [3] and in experiment [6] was “inactive” in each case. For the same compound, the Potency in experiment [4] is 3.99 µM (active); in [5], 61.8 µM (active).
`CCn1cc[n+](C)c1`: the Potency entry in [8] is “inactive and 507 nM (active) and 34.7 µM (active)”; in [4] it was “inactive and 40.3 µM (active) and 79.5 µM (active)”; in experiment [9], “inactive and 32 µM (active)”; in [5], 35.5 µM (active) and inactive and 39 µM (active); in experiment [6], “inactive and 24.8 µM (active)”. Also, in experiment [7], the Potency entry is “inactive”.
Regarding `CCOP(=S)(OCC)Oc1cc(Cl)c(Br)cc1Cl`, the Potency result in experiment [8] and in experiment [6] was “inactive” throughout. The Potency is 0.71 µM (active) in [4], 2 µM (active) in [9], 3.56 µM (active) in [5] and 2.24 µM (active) in experiment [7].
Take `CCCCc1c(C)nc(NCC)nc1OS(=O)(=O)N(C)C`: in [3], the Potency entry was “inactive”. For the same compound, the Potency in experiment [4] is 79.6 µM (active); in [9] it was 31.7 µM (active); in experiment [5], 12.6 µM (active); in [7] it was 12.6 µM (active).
Take `COc1c(C(C)(C)C)cc([N+](=O)[O-])c(C)c1[N+](=O)[O-]`: the Potency entry in [3] and in experiment [7] was “inactive” each time. The Potency in experiment [4] is 28.1 µM (active); in [5] it was 1.77 µM (active).
For the compound `CO[C@@H]1[C@H](OC(=O)NC(=O)CCl)CC[C@]2(CO2)[C@H]1[C@@]1(C)O[C@@H]1CC=C(C)C`, the activity change, negative = inhibition in experiment [1] was 0.618% [at 23.6 µM] (inactive); in [2], -0.397% [at 23.8 µM] (inactive); in [3], -0.551% [at 23.6 µM] (inactive); in experiment [8] it was -6.64% [at 23.6 µM] (inactive); in experiment [6] it was 7.85% [at 15.8 µM] (inactive). Further, the Potency in experiment [4] was 21.8 µM (active); in [7] it was 7.74 µM (active).
Consider `NCC(CC(=O)O)c1ccc(Cl)cc1` (stereo unspecified), for which the activity change, negative = inhibition in experiment [2] was 5.21% [at 0.439 µM] (inactive); in experiment [3], -0.275% [at 0.435 µM] (inactive); in experiment [8] it was -6.8% [at 0.435 µM] (inactive); in experiment [4], -14.5% [at 0.435 µM] (inactive); in experiment [9], 1.42% [at 0.435 µM] (inactive); in experiment [5] it was 12.7% [at 0.435 µM] (inactive). Also, the values for the activity change, negative = inhibition in experiment [6] and in experiment [7] were -9.45% [at 0.29 µM] (inactive) and 4.59% [at 0.435 µM] (inactive), respectively.
As to `COC(=O)C(Cl)C(=O)OC`, the Potency entry in experiment [2], in experiment [3], in experiment [8], in experiment [9], in experiment [5] and in experiment [6] was “inactive” each time. For the same compound, the Potency entry in [7] is “inactive”.
Consider `NCCCNCCCN`, for which the Potency entry in experiment [6] is “inactive”.
With `C[C@@H]1CC[C@H]2[C@@H](C)C(=O)O[C@@H]3O[C@@]4(C)CC[C@@H]1[C@]32OO4`, the Potency entry in experiment [6] is “inactive”.

For the origin of these results see PubChem BioAssay (Tox21).
